# ERK EGF inh: blocks ERK signaling stimulated by EGF | HEK293-V1b, EGF-stimulated phospho-ERK AlphaScreen | Potency, µM (titrated, usually from 11.5 µM), for the others: top-dose activity change, negative = inhibition, most hits filed as inhibitors | 130,000 compounds, 0.41% hits; active = well fitted inhibition curve with a large enough effect;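 note: plate controls were stimulated vehicle wells for no effect and unstimulated vehicle basal for full effect; nearly all actives have a fitted effect of over 55% in size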
#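 Compounds are titrated over HEK293-V1b cells kept overnight in 1% FBS. After 30 min at 37C, EGF (25 nM final) triggers ERK phosphorylation for 5 min, measured by AlphaScreen in lysates.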
# Numbers without * were called inactive; [ ] = remark or other dose. The entries come from a sample that favours hits as a whole. Potency is the fitted concentration of half-maximal effect.
SMILES,ERK EGF inh
COc1ccc(C2c3c(ncn(CCCO)c3=N)Oc3ccc4ccccc4c32)cc1 (stereo not given),40µM*
COc1ccc(-c2csc(NC3=NCCCCC3)n2)cc1,10%
CC(=O)N(O)[C@@H]1c2cc(C#N)ccc2OC(C)(C)[C@H]1O,-7%
Cc1cccc(-c2cc3nc(C)c(C)c(NCCCn4ccnc4)n3n2)c1,32µM*
Nc1nc(-c2ccccc2)c(-c2ccc([N+](=O)[O-])cc2)s1,25µM*
CN1[C@@H]2CC[C@H]1CC(OC(=O)[C@@H](CO)c1ccccc1)C2 (stereo not given in full),2%[25.7 µM]
CS(=O)(=O)Nc1cccc(-c2nc(Nc3ccccc3)c3ccccc3n2)c1,26%
O=C(c1ccc(CSc2nc3ccncc3[nH]2)cc1)N1CCCCCC1,-6%[57.5 µM]
O=C(NCC1CC1)[C@H]1C[C@@H]1[C@H](NP(=O)(c1ccccc1)c1ccccc1)c1ccccc1,5%
COc1cc(C(=O)NS(=O)(=O)c2ccccc2C)ccc1Cc1cn(C)c2ccc(NC(=O)OC3CCCC3)cc12,28µM*
Cc1cccc(-c2cc3nc(C)cc(C)n3n2)c1,-13%
NCC(O)C1CCCCCCC1 (stereo not given),0%
COc1c(-c2coc3cc4c(cc3c2=O)CC(O)C(C)(C)O4)ccc2c1C=CC(C)(C)O2 (stereo not given),13µM*
O=[N+]([O-])c1ccc(CSc2ncnc3c2ncn3[C@@H]2O[C@H](CO)[C@H](O)[C@H]2O)cc1,20%
COc1ccc(C(=O)/C=C/Sc2nc3ccccc3o2)cc1,28µM*
CC(=O)/C(=N/Nc1ccc(Br)cc1)N1CCCc2ccccc21,-3%[57.5 µM]
O=C1c2ccccc2C(=O)c2c(O)ccc(O)c21,-11%
CN(C)C(=O)c1ccc(-c2nc(NCc3ccccc3)c3ccccc3n2)cc1,25%
C=C1CCC2C(CC2(C)C)C(=C)CC/C1=N/O (stereo not given),10%
CC1=NN(c2ccccc2)C(=O)/C1=C/c1ccc[nH]1,18µM*
O=C(O)c1cn(C2CC2)c2cc(N3CCNCC3)c(F)cc2c1=O,9%
O=C(c1cc(C(F)(F)F)cc(C(F)(F)F)c1)N1CCC2(CCCN(c3ccccc3)C2)CC1,4%
CC(C)c1ccc(Cn2ccc3c4c(N)nc(NC5CC5)nc4ccc32)cc1,-13%
CCCCCCCN[C@H]1CCC[C@@H]1CCCCCCC(=O)O,1%
CCCn1c(-c2ccc(F)cc2)nc2c(NCCCN(CCO)CCO)nc(C)nc21,2%
SMILES,ERK EGF inh
Nc1nc(Nc2ccccc2)nc2c1ncn2[C@@H]1O[C@H](CO)[C@H](O)[C@H]1O,2%
O=C(O)COCCN1CCN([C@@H](c2ccccc2)c2ccc(Cl)cc2)CC1,9%[25.7 µM]
O=C(NNc1nc2cc3c(cc2s1)OCO3)c1cccc(F)c1,18µM*
CCC(Oc1ccc2c(=O)c(-c3ccccc3OC)coc2c1)C(=O)OCc1ccccc1 (stereo not given),7%
CC(C)=CCC1=C(O)c2ccccc2C(=O)C1=O,-8%
COc1cc(OC)cc(C(=O)NNc2nc3cc4c(cc3s2)OCO4)c1,0%
CC(=C1C(=O)c2ccccc2C1=O)N1CCN(c2ccc(F)cc2)CC1,0%[57.5 µM]
O=C(O)c1ccc(NC2=C(Cl)C(=O)c3ccccc3C2=O)cc1,10µM*
c1coc(CNc2ncnc3[nH]ncc23)c1,-2%[57.5 µM]
Cc1ccc(Nc2ncnc3c2cnn3C)cc1,-3%
N#Cc1ccc(CS(=O)(=O)c2nnnn2C2CCCCC2)cc1,-16%
C=CCNC1=C(Cl)C(=O)c2ccccc2C1=O,-8%
O=C1c2ccccc2C(Cc2ccnc(F)c2)(Cc2ccnc(F)c2)c2ccccc21,6%
CCN(CC)c1ccc(/C=C2/SC(=O)N(C(C)C)C2=O)o1,28µM*
O=c1cnc2cnc(Oc3ccccc3)nc2n1Cc1ccc(F)cc1,10%
CN(C)c1ccc(-c2cc(NCc3ccccc3)ncn2)cc1,34%
[N-]=[N+]=Nc1nc2c(N)ncnc2n1C1OC(CO)C(O)C1O (stereo not given),24%
NC(CCC(=O)NC(CCSC(CC(=O)O)C(=O)O)C(=O)NCC(=O)O)C(=O)O (stereo not given),18%
O=S(=O)(c1ccccc1)N1CCC[C@@]2(CCN(c3ccncc3)C2)C1,2%
COCOc1c2c(c(OCOC)c3c(OCOC)cccc13)/C(=N/N[S+](=O)([O-])c1ccc(C)cc1)C1=C2CCCC1,1%
CCCN1C(=O)/C(=C2\SC(=S)N(c3c(C)n(C)n(-c4ccccc4)c3=O)C2=O)c2ccccc21,-7%[57.5 µM]
Cc1ccc(S(=O)(=O)Nc2cnc3ccccc3c2)cc1,-3%
CCN1CCCC1Cn1c(-c2ccccc2)nc2c(N(CCOC)CCOC)nc(C)nc21 (stereo not given),8%
Cc1nc2cc(C)c(C)cc2s1,-20%[57.5 µM]
O=C(NC(c1ccccc1)c1ccccn1)c1cccc([N+](=O)[O-])c1 (stereo not given),11%
SMILES,ERK EGF inh
CC(=O)OCC1C2CC[C@H]3C(OCc4ccc(F)cc4C(F)(F)F)OC[C@]4(C)[C@H]3C2=C(CN4C(=O)OC(C)(C)C)[C@H](C)C1COC(C)=O (stereo not given in full),-28%
COc1cccc(/C=N/Nc2ncnc(Cl)c2N)c1O,-4%
COc1ccc(CNc2ncnc3ccc(-c4ccccc4CN(C)C)cc23)c(OC)c1,16%
O=[N+]([O-])c1cc(-n2cccc2)ccc1N1CCOCC1,28µM*
O=C(/C=C/c1ccc2c(c1)OCO2)c1cccs1,10%
O=C1/C(=C/c2ccncc2)N=C2CCCCCN12,-10%[57.5 µM]
COC(=O)c1cccc(NC(=O)c2ccccc2)c1,-2%[57.5 µM]
C=CCOC(=O)N[C@H](/C(C(=O)OC)=C(\C)NCc1ccccc1)c1cccc(C(F)(F)F)c1,1%
N=c1n(CCN2CCCCC2)c2ccccc2n1CC(=O)c1ccc(Cl)c(Cl)c1,28µM*
CCCN1C(=O)/C(=C/c2ccncc2)SC1=S,2%
COc1ccc(Nc2nc(-c3ccc4c(c3)NC(=O)CO4)cs2)cc1,20µM*
Cc1ccc(NC(=O)C(c2ccccc2)N(C)C)cc1Cl (stereo not given),-7%
Cc1ccccc1N=C/C=C1/C=C(c2ccccc2)OC(C)(C)O1,1%
C#CCn1cc(/C=N/Nc2nc3ccccc3[nH]2)c2ccccc21,25µM*
NC(=O)c1ccc(N2CCCCCC2)c([N+](=O)[O-])c1,15%
NC(=S)N=Nc1c(O)n(Cc2ccccc2)c2ccccc12,2%
OC(c1cc(C(F)(F)F)nc2c(Cl)cc(Cl)cc12)C1CCCCN1 (stereo not given),0%[57.5 µM]
CC(=O)O[C@@H]1CC2C(C)(C)C(=O)C=C[C@]2(C)C2CC[C@]3(C)C(=CC[C@H]3C3CO[C@@H](C(C)(C)O)[C@H](O)C3)[C@@]21C (stereo not given in full),-14%

# Source: PubChem BioAssay
